High-throughput results from PubChem.
An excerpt weighted towards active compounds, which were near 2.2% of everything screened.
ZTA DNA inh = counter-screen for EBNA-1 inhibitors: inhibitors of Epstein-Barr virus ZTA; P03206; ZTA-DNA binding, fluorescence polarization; inhibition, % at 11 µM; hit rate 0.15% among 320,000; AID 2234; in the data active means inhibition above about 33%
Target sequence (P03206 whole entry, looked up): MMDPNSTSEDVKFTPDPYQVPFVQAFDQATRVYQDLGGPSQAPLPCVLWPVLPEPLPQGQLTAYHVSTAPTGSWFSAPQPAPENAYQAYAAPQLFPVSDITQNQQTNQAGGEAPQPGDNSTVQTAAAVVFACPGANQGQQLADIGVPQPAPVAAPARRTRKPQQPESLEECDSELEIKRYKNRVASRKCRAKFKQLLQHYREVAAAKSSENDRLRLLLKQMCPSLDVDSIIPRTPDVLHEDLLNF
NALP1 inh = NALP1 inflammasome inhibitors in reconstituted yeast, colorimetric, S. cerevisiae, triplicate retest; S. cerevisiae NALP1/ASC/caspase-1 growth, X-gal OD620, 72 h; inhibition, % at 10 µM; hit rate 0.61% among 280,000; AID 2071, 2009; in the data active means inhibition mostly above about 24%, no sharp cut-off; inactive means mostly below about 32%
dFosB act = activators of delta FosB homodimer, primary screen, biochemical, fluorescence polarization, TAMRA-CDK5 oligo, single point. AID 493131, 2011. Protein FosB (Mus musculus), P13346. purified delta FosB; percent of positive-control signal above neutral wells. activation, % at 25 µM. hit rate 0.99% among 340,000;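 active means mean activation above about 17%, with every replicate also reaching it, limit read from the data, passing the limit was not always enough; inconclusive means only one of the two conditions met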
Target sequence (P13346 whole entry, looked up): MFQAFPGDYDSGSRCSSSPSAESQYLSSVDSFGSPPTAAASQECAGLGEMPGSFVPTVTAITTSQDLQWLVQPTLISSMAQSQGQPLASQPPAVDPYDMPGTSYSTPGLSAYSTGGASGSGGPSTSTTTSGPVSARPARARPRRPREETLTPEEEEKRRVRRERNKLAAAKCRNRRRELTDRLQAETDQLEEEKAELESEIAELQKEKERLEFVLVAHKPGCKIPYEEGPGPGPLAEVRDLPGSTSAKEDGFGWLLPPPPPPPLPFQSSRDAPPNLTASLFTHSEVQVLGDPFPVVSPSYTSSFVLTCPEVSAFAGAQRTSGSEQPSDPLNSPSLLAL
PolyA inh = polyadenylation inhibitors in yeast reporter cells, primary screen, luminescence, S. cerevisiae | activity score, % at 12 µM | hit rate 0.02% among 300,000 | S. cerevisiae SKY197-pL101 polyadenylation reporter, beta-gal luminescence; efflux-impaired pdr1/pdr3 knockout yeast; score 100 = 6 SD above DMSO;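 active means lowest replicate activity score at least 50, where 100 means six control SD above control mean; inconclusive means lowest score under 50 but half or more replicates reach 50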;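 further: yeast exposed to compound for 9 h at 30 °C; higher score means more reporter readthrough which indicates perturbed polyadenylation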
NLRP3 yeast inh = NALP3 inflammasome inhibitors in reconstituted yeast, primary screen, luminescence, uHTS; inhibition, % at 10 µM; Yeast reconstituted NLRP3/ASC/caspase-1, beta-gal luminescence, 24 h; hit rate 0.39% among 330,000; AID 2825, 2010;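 active means inhibition of 50% or more; inactive means inhibition below 50%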
EBNA-1 inh = EBNA-1 DNA-binding inhibitors, primary screen, biochemical, fluorescence polarization. inhibition, % at 14.8 µM. hit rate 0.34% among 300,000; in the data active means inhibition above about 28%
NALP3 yeast conf = NALP3 inhibitors retested in yeast, confirmation, luminescence, single concentration. shares compounds with NLRP3 yeast inh. yeast expressing human NALP3. inhibition, % at 10 µM. hit rate 81% among 1,300. AID 435006, 2010; in the data active means inhibition above about 48%
Casp1 ASC ctr = CASP1-PYCARD signaling inhibition in yeast, confirmatory test, counterassay for NLRP3 inhibitor program, one-dose | hit rate 66% among 1,000 | inhibition, % at 10 µM | AID 488784, 2010 | shares compounds with NLRP3 yeast inh | yeast expressing Caspase-1-ASC, luminescence counter screen
NALP3 retest = NALP3 inhibitors in yeast, repeat test, confirmation, luminescence, single concentration, retest. yeast expressing human NALP3, luminescence read-out. shares compounds with NLRP3 yeast inh. hit rate 53% among 1,000. inhibition, % at 10 µM
Hits are given with their value; i = inactive; ? = inconclusive; nt = not tested or not shown. Unless noted, no stated cut-off is given here; in the data, active means inhibition above about 50%; inactive means the rest.

SMILES | ZTA DNA inh | NALP1 inh | dFosB act | PolyA inh | NLRP3 yeast inh | EBNA-1 inh | NALP3 yeast conf | Casp1 ASC ctr | NALP3 retest
O=C(Nc1ccc([N+](=O)[O-])cc1Cl)c1cc(Cl)ccc1O | i | nt | i | nt | 95.6 | i | 99.0 | 99.5 | 97.4
COC(=O)c1ccc(-c2nc3ccccc3[nH]2)cc1 | i | i | i | i | 63.3 | i | i | nt | nt
Cc1csc2nc(O)c(C(=O)NCCC3=CCCCC3)c(=O)n12 | i | nt | i | ? | 55.9 | i | 74.6 | i | 55.1
CCC(CC)C(=O)Nc1nnc(S(=O)(=O)N2c3ccccc3CC2C)s1 (configuration not stated) | i | i | i | i | i | i | nt | nt | nt
CCOc1ccc(C(=O)Nc2ccccc2CC)cc1[N+](=O)[O-] | i | i | i | i | 53.3 | i | 60.0 | 52.9 | 55.4
CSc1ccc2c(c1)N(CCC1CCCCN1C)c1ccccc1S2 (configuration not stated) | i | 50 | i | i | 52 | i | 60 | 52 | i
Cn1ncc(Br)c1C(=O)N1CCCCCC1 | i | i | i | i | i | i | nt | nt | nt
c1ccc(-c2ccc(-c3ccccn3)s2)nc1 | i | i | i | i | 52.4 | i | 55.5 | i | i
Cn1cnc(S(=O)(=O)NC2CCN(Cc3c(F)cccc3Cl)CC2)c1 | i | i | i | i | i | i | nt | nt | nt
O=C(CCl)Oc1ccc2occ(C(=O)c3cccs3)c2c1 | i | i | i | i | 72.8 | i | 85.5 | nt | nt
Cc1cc(N2CCOCC2)ccc1/C=C1\NC(=O)N(CC(=O)Nc2ccc(F)cc2)C1=O | i | i | i | i | i | i | nt | nt | nt
COC(=O)c1ccccc1OCC(=O)NC1CCCCC1 | i | i | i | i | 77 | i | 85 | 89 | 71
O=C(Nc1ccc2c(c1)Cc1ccccc1-2)c1ccncc1 | i | i | i | i | 53 | i | i | nt | nt
COc1ccccc1NC(=O)CN1CCN(C(=O)C2CCCO2)CC1 (configuration not stated) | i | i | i | i | i | i | nt | nt | nt
Cc1ccc(/C=C2\SC(=S)N(CCC(=O)NNC(=O)c3cccc(O)c3)C2=O)cc1 | i | i | ? | i | i | i | nt | nt | nt
O=C(NCc1ccc(F)cc1)c1cc(-c2cccs2)on1 | i | i | i | i | 51 | i | 69 | i | i
O=C(OCCc1cc2ccccc2c(=O)o1)c1ccc2c(c1)OCO2 | i | nt | i | nt | i | nt | nt | nt | nt
Cc1cc(C)cc(OC(C)C(=O)Nc2ccccc2C(=O)NCc2cccnc2)c1 (configuration not stated) | i | i | i | i | i | i | nt | nt | nt
Cc1c(N(C)C(=O)c2ccco2)c(=O)n(-c2ccccc2)n1C | i | nt | i | i | i | i | nt | nt | nt
COc1ccc(-c2nc3ccccc3[nH]2)cc1 | i | i | i | i | 55.1 | i | 61.9 | 57.4 | 66.1
CCCN(C(=O)C1CC(=O)N(c2ccccc2C(C)CC)C1)C1CCS(=O)(=O)C1 (configuration not stated) | i | nt | i | nt | i | nt | nt | nt | nt
COc1ccc2c(=O)c(-c3cnn(-c4ccccc4)c3)c(C)oc2c1 | i | i | i | i | 61.9 | i | 65.7 | 58.5 | 68.2
CCN(C[C@H]1N[C@@](Cc2ccccc2)(C(=O)OC)[C@H]2C(=O)N(C)C(=O)[C@@H]12)C(=O)COC | nt | nt | i | nt | i | nt | nt | nt | nt
O=C(O)c1ccc(NS(=O)(=O)c2ccc(N3C(=O)CCC3=O)cc2)cc1 | i | i | i | i | i | i | nt | nt | nt
O=C(/C=C\c1ccccc1)Oc1cccc2cccnc12 | i | i | i | i | 53 | i | i | i | i
SMILES | ZTA DNA inh | NALP1 inh | dFosB act | PolyA inh | NLRP3 yeast inh | EBNA-1 inh | NALP3 yeast conf | Casp1 ASC ctr | NALP3 retest
CC(C)NC(=O)c1c(O)c2ccccc2[nH]c1=O | i | i | i | i | 53.6 | i | 72.3 | i | 53.4
CC(=O)/C=C\c1cn(-c2ncc(C(F)(F)F)cc2Cl)c2ccccc12 | i | i | i | i | i | i | nt | nt | nt
CC(=O)N(/N=C1\Sc2ccccc2C1=O)c1cccc(C)c1 | i | i | i | i | 54 | i | 64 | i | i
O=c1[nH]c(/C=C/c2ccccc2F)nc2ccccc12 | nt | i | i | i | i | nt | nt | nt | nt
COc1ccc2c(=O)c3ccccc3oc2c1 | i | i | i | i | 57.0 | i | 68.5 | i | i
COc1cccc(C(=O)Nc2cccc(-c3ccc4nncn4n3)c2)c1OC | i | i | i | i | i | i | nt | nt | nt
CC(C)c1cccc(C(C)C)c1OCCCCCN1CCOCC1 | i | nt | nt | i | 68.8 | i | 74.2 | 78.2 | 66.1
Cc1cc(C(=O)Nc2ccc(Br)cn2)sc1C | i | nt | i | nt | 59 | nt | 61 | 57 | 56
Cc1c(C)n(CCc2ccccc2)c2ncnc(NN)c12 | i | i | i | i | i | i | nt | nt | nt
Cc1oc2c(C)c(O)ccc2c(=O)c1-c1cnn(-c2ccccc2)c1 | i | i | i | i | i | i | nt | nt | nt
COCCN(CC(=O)Nc1cccc(C)c1C)C(=O)c1oc2c(Cl)cccc2c1C | i | nt | i | nt | i | nt | nt | nt | nt
O=C(Nc1cccc(Cl)c1)c1cnn2cccnc12 | i | i | i | i | 53.5 | i | 78.8 | i | 56.0
O=C1/C(=C/c2ccc(N3CCOCC3)o2)SC(=Nc2ccccc2)N1CCc1c[nH]c2ccccc12 | i | i | i | i | 68.4 | i | 76.7 | nt | nt
COC(=O)c1ccc(SCc2cnc(Cl)s2)cc1 | i | i | i | i | i | i | nt | nt | nt
CCC(C)Oc1ccc(/C=C/c2[nH]c(=O)[nH]c(=O)c2[N+](=O)[O-])cc1OC (configuration not stated) | i | i | i | i | i | i | nt | nt | nt
CC(=O)Oc1ccc2occ(C(=O)c3cccs3)c2c1 | i | i | i | i | 75.2 | i | 87.5 | 80.8 | 77.2
CC(=O)c1ccc2c(c1)N(CCCN1CCC(CCO)CC1)c1ccccc1S2 | i | nt | i | nt | i | i | nt | nt | nt
O=Cc1cn(-c2ccccc2)nc1-c1ccccc1 | i | i | i | i | 60.3 | i | 72.1 | 60.0 | 53.0
O=C(COc1ccc(Cl)cc1[N+](=O)[O-])NC1CCCCC1 | i | i | i | i | 53 | i | i | 58 | i
O=C(Nc1cccc(O)c1)c1noc2c1CCc1ccccc1-2 | i | i | i | i | 63 | i | 58 | 52 | 57
CC(C)C[C@@H](CO)N1CCN(Cc2cccc(C#N)c2)CCC1=O | i | i | i | i | i | i | nt | nt | nt
COc1ccc(OCC(=O)N2CCC3(CC2)CC(=O)c2ccccc2O3)cc1 | i | nt | i | i | i | i | nt | nt | nt
